# Publication PMC5540273 (PLoS ONE, 2017)
# Columns and labels:
# Conditions in all cases: concentration: 1 μM, replicates: in singlicate; n = 1
# [1] = tested on: T1, JNK2
# T1 construct: gene MAPK9
# [2] = tested on: T2, JNK3
# T2 construct: gene MAPK10
# [3] = tested on: KIT-autoinhibited
# [4] = tested on: KIT
# [5] = tested on: LATS1
# [6] = tested on: LATS2
# [7] = tested on: LCK
# [8] = tested on: LIMK1
# [9] = tested on: LIMK2
# [10] = tested on: T3, LKB1
# T3 construct: gene STK11
# [11] = tested on: T4, LOK
# T4 construct: gene STK10
# [12] = tested on: LRRK2
# [13] = tested on: LTK
# [14] = tested on: LYN
# [15] = tested on: T5, LZK
# T5 construct: gene MAP3K13
# [16] = tested on: MAK
# [17] = tested on: MAP3K15
# [18] = tested on: MAP3K1
# [19] = tested on: MAP3K2
# [20] = tested on: MAP3K3
# 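Note: KINOMEscan kinase panel screen.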
Compound,%Inh [1],%Inh [2],%Inh [3],%Inh [4],%Inh [5],%Inh [6],%Inh [7],%Inh [8],%Inh [9],%Inh [10],%Inh [11],%Inh [12],%Inh [13],%Inh [14],%Inh [15],%Inh [16],%Inh [17],%Inh [18],%Inh [19],%Inh [20]
Nc1ncnc2c1ncn2-c1ccc(Cl)cc1 [AH2635],0%,0%,0%,65%,0%,24%,24%,0%,6%,10%,0%,0%,14%,0%,27%,8%,0%,0%,0%,0%
C[C@@H]1CC[C@H](C(=O)NC2CCCCC2)CN1c1cc(-c2ccc3c(N)n[nH]c3c2)nc(N)n1 [GSK2291363],30%,10%,10%,27%,0%,72%,24%,0%,11%,23%,0%,0%,0%,0%,0%,25%,0%,21%,20%,0%
Cc1ccccc1COc1cc(-n2cnc3cc(Cl)ccc32)sc1C(N)=O [GW813349],0%,0%,0%,0%,0%,61%,0%,0%,13%,0%,46%,82%,9%,33%,0%,0%,1%,32%,5%,11%
CN(C)c1cc(-c2ccc3c(N)n[nH]c3c2)nc(N)n1 [GSK2219329],11%,4%,81%,7%,0%,2%,17%,0%,14%,0%,0%,0%,4%,0%,10%,16%,0%,0%,0%,0%
Nc1n[nH]c2ncc(-c3ccccc3)cc12 [SB-517081],14%,5%,13%,83%,0%,0%,7%,0%,9%,0%,0%,0%,0%,0%,0%,17%,0%,6%,15%,0%
Cn1c(=O)c(F)c(Nc2ccc(I)cc2F)c2c(=O)n(OC[C@H](O)CO)cnc21,0%,0%,0%,7%,18%,0%,1%,14%,26%,0%,2%,0%,20%,14%,0%,0%,0%,0%,0%,4%
CCc1ccc(-c2ccc3c(c2)-c2nn(C)cc2S(=O)(=O)N3C)cc1,0%,0%,53%,0%,0%,0%,17%,0%,0%,21%,2%,0%,0%,0%,0%,0%,0%,0%,0%,0%
Nc1n[nH]c2nnc(-c3ccccc3)c(-c3ccccc3)c12 [GW554060],23%,15%,0%,18%,0%,4%,14%,6%,11%,0%,0%,41%,0%,100%,3%,26%,0%,25%,3%,0%
COc1cc(Nc2ccnc3ccc(C(F)(F)F)cc23)cc(OC)c1OC [GW577382],48%,29%,0%,19%,0%,0%,68%,18%,0%,0%,18%,27%,0%,25%,30%,12%,3%,4%,0%,0%
Cc1ccc(Oc2ccc(Nc3ncnc4cc[nH]c34)cc2C)cn1,44%,57%,12%,16%,26%,44%,3%,4%,0%,11%,1%,0%,0%,0%,40%,25%,38%,0%,4%,30%
O=C(Nc1ccc2c(c1)OCO2)NC1CCN(c2ccnc(NCc3ccc(F)cc3)n2)CC1 [GSK1379859],0%,0%,0%,2%,0%,0%,14%,0%,21%,6%,0%,0%,1%,4%,0%,79%,0%,8%,0%,0%
